Sampled rows, rich in hits. Any-hit rate of the full collection: about 2.2%.
Mito fusion yeast = inhibitors of mitochondrial division or activators of mitochondrial fusion; S. cerevisiae fusion-defective mutant growth rescue, CellTiterGlo 48 h; Potency, µM (titrated, usually from 46.1 µM), for inactives: at the highest dose growth rescue (activation), usual class: activators; 0.23% of 320,000 active; AID 485298; note: % of control where 0% means no effect; nearly all actives have a fitted effect of over 45% in size
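Compounds are tested for their ability to restore growth of mitochondrial fusion-defective yeast strains at non-permissive 37C in YPEG medium over 48 hours. Viability is quantified by luciferase luminescence.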
FUS yeast rescue = FUS proteinopathy suppression in yeast. 0.24% of 390,000 active. S. cerevisiae FUS-expressing, growth rescue, OD600, 24 h. Potency, µM (series often up to 76.6 µM), hits mostly activators;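 note: plate controls were DMSO vehicle for no effect and reference control for full effect; nearly all actives have a fitted effect of over 55% in size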
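Steps: raffinose overnight preculture; dilution to OD 0.005 in 2% galactose minimal medium; compound addition (concentration series); 24hr at 30C, 99% humidity; absorbance read at 600 nm.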
TDP43 rescue = inhibitors of TDP-43 toxicity in yeast. AID 652104. TDP-43 expressing yeast growth rescue, BacTiter-Glo, 24 h. Potency, µM (series often up to 46.1 µM), for inactives: at the top dose growth rescue (activation), hits mostly activators. 1.8% of 410,000 active; note: % of control where 0% means no effect; nearly all actives have a fitted effect of over 50% in size
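Yeast expressing TDP-43 (pregrown in raffinose, seeded at OD600=0.02 in galactose medium) exposed to compounds 24 hr at 30 deg C. Growth read by BacTiter-Glo luminescence; rescue of toxicity appears as increased signal.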
Abeta yeast res = compounds reversing amyloid beta toxicity in yeast; yeast expressing A-beta42, growth rescue, OD600, 48 h; response scale: 0% DMSO, 100% iron-clioquinol control; Potency, µM (top dose mostly 46.1 µM), most hits filed as activators; 0.063% of 410,000 active; note: nearly all actives have a fitted effect of over 55% in size
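Yeast growth medium received pinned compounds, then yeast cells expressing toxic A-beta were added; plates incubated at 30 C for 48 hr. Growth read as absorbance at 600 nm, normalized to DMSO and equimolar FeCl3 plus clioquinol controls.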
aSyn yeast inh = rescues yeast growth from alpha-synuclein toxicity; 0.14% of 370,000 active; Potency, µM (doses to about 46.1 µM), inactives show at the top dose growth rescue (activation), usual class: activators; Yeast expressing alpha-synuclein, growth rescue, BacTiter-Glo, 24 h; AID 652106; note: % of control where 0% means no effect; nearly all actives have a fitted effect of over 65% in size
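Galactose-induced alpha-syn yeast (OD600=0.02, raffinose-pregrown) + pinned cpd, 24 hr, 30 deg C; growth by BacTiter-Glo luminescence. Growth restoration scores as activation.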
* marks the source's active call; other numbers are inactive results; i = inactive; ? = inconclusive; . = no result given; [ ] = another dose, or the depositor's remark. Calls come from the whole dose curve; as a rule, active = well fitted curve in the direction sought with a large enough effect; inconclusive = small, poorly fitted or top-dose-only effect, or another doubt; inactive = no such curve, though single readings can be large; an effect the other way counts as inactive or inconclusive. Potency is the fitted concentration of half-maximal effect.

SMILES | Mito fusion yeast | FUS yeast rescue | TDP43 rescue | Abeta yeast res | aSyn yeast inh
O=C(c1ccc(-c2ccc([N+](=O)[O-])cc2)o1)N1CCCC(C(F)(F)F)C1 (stereo not given) | 18% | ? | 35µM* | i | -9%
CCCCCCCCc1nc(=S)[nH][nH]1 | 19% | i | 13µM* | i | -2%
CCOc1ccccc1NC(=O)Cc1coc2ccc(C)cc12 | -2% | i | . | ? | 13µM*
Nc1ncnc2nc(-c3ccccc3)[nH]c12 | . | i | 17% | i | -9%
S=C(NCC1CCCO1)c1ccc(Br)cc1 (stereo not given) | 2% | i | 11µM* | i | -8%
COc1ccccc1N1CCN(C(=O)C2CCCN(c3ncnc4c3nc3n4CCCCC3)C2)CC1 (stereo not given) | -1% | i | 23% | i | -1%
O=[N+]([O-])c1cc(Cl)ccc1N1CCOCC1 | -1% | i | 4% | i | -5%
COc1ccccc1-c1nnc2sc(COc3ccc(F)cc3)nn12 | 0% | ? | 11µM* | i | 4%
Cc1ccc(/C=N\NC(=O)COc2ccc(C)cc2[N+](=O)[O-])cc1 | -9% | i | -18%[0.397 µM] | i | 11%
CCCCCCCCN1C(=O)[C@H](CC(=O)N2CCN(C(=O)C3CC3)CC2)C[C@@]2(C(=O)OC)CC(C)(C)CC=C12 | . | 16µM* | -88% | i | -31%
c1ccc(-c2csc3ncnc(N4CCOCC4)c23)cc1 | ? | i | -11% | i | 0%
O=C(NC(=S)Nc1ccc(N2CCOCC2)cc1)c1ccccc1 | -7% | i | -11% | i | -2%
N#CC(CC(=O)c1ccc(F)cc1)c1ccc2c(c1)OCO2 (stereo not given) | -4% | i | 11µM* | i | 11%
CCc1ccc(NC(=O)c2noc3c2CCCCC3)cc1 | 2% | i | -4% | i | 0%
COc1ccc2[nH]c(C)c(C(=O)CN(C)CC(OC)OC)c2c1 | . | . | . | . | -5%
O=C(Nc1ccn(CCCN2CCN(c3ccccn3)CC2)c(=O)n1)OCc1ccccc1 | . | i | 29% | i | 2%
O=C(C1=C(O)/C(=C/c2ccc(O)cc2)CCC1)C(F)(F)F | 11% | i | 22µM* | i | -29%
CN(C)c1nc(OCCNC(=O)COc2ccc(Cl)cc2Cl)nc(N(C)C)n1 | 6% | i | 14µM* | i | 0%
O=C(Nc1ccc(Cl)c(Cl)c1)C1CCCN(c2nnc(-n3cccc3)s2)C1 (stereo not given) | . | i | . | . | .
C[C@@H]1/C=C/CC(=O)N2[C@H](CC(=O)N[C@@H]1c1ccccc1)C[C@@H](C)[C@H]2c1ccccc1 | . | i | . | . | .
COC(=O)C[C@H]1CC[C@H]2[C@H](COc3ccc(NS(=O)(=O)c4cccc(OC)c4)cc3C(=O)N2C)O1 | . | i | . | . | .
N#CCCSc1nc(N2CCOCC2)c2c(c1C#N)CCCC2 | -5% | i | 18µM* | i | 15%
Nc1ccc(N2CCN(c3cccc(Cl)c3)CC2)cc1 | 4µM* | . | ? | i | 2%
COc1ccc([C@H]2CC(=O)C=C(c3cccc(CO)c3)C2)cc1OC | -3% | i | 18% | i | 5%
O=C1CSC(=S)N1c1cccc(O)c1 | 10% | i | -5% | i | ?
SMILES | Mito fusion yeast | FUS yeast rescue | TDP43 rescue | Abeta yeast res | aSyn yeast inh
Cc1ccc(C(=O)CCS(=O)(=O)c2ccc(Br)cc2)cc1 | -4% | i | -6% | i | 5%
CCNC(=O)n1nccc1C(C)Oc1cccc(C(F)(F)F)c1 (stereo not given) | 0% | i | 16µM* | i | -8%
CCOC(=O)[C@]12CCCC=C1N(Cc1ccc(Cl)cc1Cl)C(=O)[C@H](CC(=O)N1CCN(C(=O)c3ccco3)CC1)C2 | . | 18µM* | 16µM* | i | 29%
CCn1c(/C=C/c2ccccc2)nc2ccccc2c1=O | 18% | i | 35µM* | i | -1%
COC(=O)c1ccccc1NC(=O)CCC(=O)N1CC(C)Sc2ccccc21 (stereo not given) | . | i | 18µM* | i | .
CCCC(=O)c1cc(F)c(N2CCN(C(=O)OCC)CC2)cc1C | 7% | i | 16µM* | i | -1%
CCOC(=O)c1sc(Nc2ccccc2Cl)nc1C | 2% | i | 20µM* | i | -3%
